Source: PubChem BioAssay
Compounds with a hit are over-represented: about 7.9% of the library has one in this group of screens.
KB-V1 MDR tox: qHTS assay for MDR1-selective chemotherapeutics: Primary screen using the drug-selected MDR subline cells KB-V1. Potency, µM (series often up to 46.1 µM), usual class: cytotoxic. AID 1347076, 2019. 3.4% of 400,000 active. KB-V1 MDR cells viability, CellTiter-Glo, 72 h; note: nearly all actives have a fitted effect of over 60% in size
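Potencies derive from concentration-effect curves fitted to normalized luminescence (CellTiter-Glo) of KB-V1 cells treated for 72 h at 37 degrees C in phenol-red-free DMEM containing 10% FBS.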
SW480 rerep: A quantitative high throughput screen for small molecules that induce DNA re-replication in SW480 colon adenocarcinoma cells | 1.8% of 340,000 active | SW480 DNA re-replication, Hoechst DNA content imaging, 48 h | AID 624297, 2012 | Potency, µM (top dose mostly 46.1 µM), usual class: activators; note: nearly all actives have a fitted effect of over 55% in size
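Cells (250 per well) received 23 nL compound or DMSO by pin tool and were kept 48 hr at 37 C, 5% CO2. Nuclei were then stained with Hoechst for 40 min and scanned for DNA content.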
MCF10A rereplic: A quantitative high throughput screen for small molecules that induce DNA re-replication in MCF 10a normal breast cells; Potency, µM (series often up to 46.1 µM), most hits filed as activators; 2.9% of 350,000 active; MCF 10A DNA re-replication, Hoechst nuclear intensity, 48 h; note: nearly all actives have a fitted effect of over 50% in size
KB-3-1 cytotox: qHTS assay for MDR1-selective chemotherapeutics: Primary screen using the parental adenocarcinoma cell KB-3-1; 1.4% of 400,000 active; AID 1347075, 2019; KB-3-1 viability, CellTiter-Glo ATP luminescence, 72 h; Potency, µM (series often up to 46.1 µM), hits mostly cytotoxic; note: nearly all actives have a fitted effect of over 60% in size
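Luminescent ATP read-out (CellTiter-Glo) measures survival of drug-naive KB-3-1 cells after 72 h compound exposure at 37 °C. Titration series was screened from lowest to highest concentration, with DMSO vehicle plates as background controls.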
HT1080-NT tox: qHTS for induction of synthetic lethality in tumor cells producing 2HG: qHTS for the HT-1080-NT fibrosarcoma cell line; AID 686970, 2013; HT-1080-NT fibrosarcoma viability, CellTiter-Glo ATP luminescence, 48 h; 1.6% of 360,000 active; Potency, µM (highest dose often 46.1 µM), actives largely listed as cytotoxic;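 note: NT is the 2HG producing partner of a matched IDH1 knockdown line; nearly all actives have a fitted effect of over 55% in size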
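HT-1080-NT fibrosarcoma cells (2HG-overproducing), 750 cells/well in RPMI with 5% FBS, dosed after 2 h and incubated 48 h at 37C. CellTiter-Glo luminescence normalized to DMSO and no-cell wells; concentration-response curves fitted and classed.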
HT1080 IDH1KD tx: qHTS for induction of synthetic lethality in tumor cells producing 2HG: qHTS for the HT-1080-IDH1KD cell line; HT-1080 IDH1 knockdown viability, ATP luminescence, 48 h; Potency, µM (highest dose often 46.1 µM), actives largely listed as cytotoxic; 2% of 360,000 active; AID 686971, 2013
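Viability of IDH1-knockdown HT-1080 fibrosarcoma cells was assessed by CellTiter-Glo after 48 h at 37 °C with titrated compound; concentration-effect curves were classified by fit quality and response size.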
A number is an active result; [ ] = remark or other dose. Calls come from the whole dose curve; as a rule, active = well fitted curve in the direction sought with a large enough effect; inconclusive = small, poorly fitted or top-dose-only effect, or another doubt; inactive = no such curve, though single readings can be large; an effect the other way counts as inactive or inconclusive.

`CN1C2CCC1/C(=C/c1ccccn1)C(=O)/C2=C\c1ccccn1` gave KB-V1 MDR tox inconclusive, SW480 rerep inconclusive, MCF10A rereplic inconclusive, KB-3-1 cytotox 0.92µM, HT1080-NT tox 1.2µM and HT1080 IDH1KD tx 0.82µM.
`CCCCCn1c(=O)c(C(=O)Nc2cccc(C)c2)c(O)c2ccccc21` gave KB-V1 MDR tox inactive, SW480 rerep inactive, MCF10A rereplic inactive, KB-3-1 cytotox inconclusive, HT1080-NT tox inactive and HT1080 IDH1KD tx inactive.
Screening COCCCn1c(N)c(C(=O)Nc2sc3c(c2C(=O)OC)CCCC3)c2nc3ccccc3nc21 returned KB-V1 MDR tox inactive, SW480 rerep inactive, MCF10A rereplic inactive, KB-3-1 cytotox inactive, HT1080-NT tox inactive and HT1080 IDH1KD tx inactive.
`CCn1c(O)c(/C=N/NC(=O)c2ccccc2)c(=O)n(CC)c1=S` gave KB-V1 MDR tox inactive, SW480 rerep 18µM, MCF10A rereplic inconclusive, KB-3-1 cytotox inconclusive, HT1080-NT tox inactive and HT1080 IDH1KD tx inactive.
Screening COc1ccc(NC(=O)Cn2c3ccccc3c3nc4n(c(=O)c32)CCS4)cc1 returned KB-V1 MDR tox inactive, SW480 rerep inactive, MCF10A rereplic 21µM, KB-3-1 cytotox inactive, HT1080-NT tox inconclusive and HT1080 IDH1KD tx inconclusive.
For CC(C)(C)NC(=O)NC(=O)CN1CC=C(c2ccccc2)CC1 the results were KB-V1 MDR tox inactive, SW480 rerep inconclusive, MCF10A rereplic inconclusive, KB-3-1 cytotox inactive, HT1080-NT tox inactive and HT1080 IDH1KD tx inactive.
`CN1Cc2cnnn2-c2ccccc2C1C#N` (stereo unspecified) gave KB-V1 MDR tox inactive, SW480 rerep inconclusive, MCF10A rereplic inconclusive, KB-3-1 cytotox inconclusive, HT1080-NT tox inactive and HT1080 IDH1KD tx inconclusive.
For CN1C[C@H](C(=O)N[C@]2(C)O[C@@]3(O)C4CCCN4C(=O)[C@H](Cc4ccccc4)N3C2=O)C[C@@H]2c3cccc4[nH]cc(c34)C[C@H]21 (stereo partly specified) the results were SW480 rerep inactive[4.21 µM] and MCF10A rereplic inactive.
N#C/C(=C(/O)c1ccc(S(=O)(=O)N(CCCl)CCCl)cc1)c1nc2ccccc2[nH]1 was read as KB-V1 MDR tox inactive, SW480 rerep inconclusive, MCF10A rereplic 10µM, KB-3-1 cytotox inactive, HT1080-NT tox inactive and HT1080 IDH1KD tx inactive.
For CC1(C(=O)O)CCCC2(C)c3cc(O)ccc3CCC12 (stereo unspecified) the results were KB-V1 MDR tox inactive, SW480 rerep inactive, MCF10A rereplic 18µM, KB-3-1 cytotox inactive, HT1080-NT tox inactive and HT1080 IDH1KD tx inactive.
`O=c1[nH]c(=O)n(CCc2ccc(F)cc2)c(O)c1C=NCc1ccc2c(c1)OCO2` gave KB-V1 MDR tox inactive, SW480 rerep inactive, MCF10A rereplic inconclusive, KB-3-1 cytotox inactive, HT1080-NT tox inactive and HT1080 IDH1KD tx inactive.
Cc1cc(C(=O)Nc2sc3c(c2C#N)CCC3)no1 was read as KB-V1 MDR tox 16µM, SW480 rerep inconclusive, MCF10A rereplic 8.2µM, KB-3-1 cytotox inconclusive, HT1080-NT tox 10µM and HT1080 IDH1KD tx inconclusive.
`Cc1ccc(-n2c(/C=C\c3ccc(F)c(F)c3)nc3ccccc3c2=O)c(C)c1` gave KB-V1 MDR tox 4.1µM and KB-3-1 cytotox 2.9µM.
Screening CCn1c(O)c(/C=N/NC(=O)c2ccncc2)c(=O)[nH]c1=S returned KB-V1 MDR tox inactive, SW480 rerep inactive, MCF10A rereplic inactive, KB-3-1 cytotox inactive, HT1080-NT tox inactive and HT1080 IDH1KD tx inactive.
Clc1ccccc1CNCCc1c[nH]c2ccccc12 was read as KB-V1 MDR tox inactive, KB-3-1 cytotox inactive, HT1080-NT tox inactive and HT1080 IDH1KD tx inactive.
`c1ccc2c(CN3CCCCCC3)c[nH]c2c1` gave KB-V1 MDR tox inactive, SW480 rerep inactive, MCF10A rereplic inactive, KB-3-1 cytotox 15µM, HT1080-NT tox inactive and HT1080 IDH1KD tx inactive.
